RORg inh: ROR gamma (mouse) transcription inhibition | P51450 | Drosophila S2 Gal4-RORgamma UAS-luciferase reporter, 20 h | Potency, µM (titrated, usually from 53.6 µM), hits mostly inhibitors | 310,000 tested, 5.4% active | AID 2551; note: nearly all actives have a fitted effect of over 60% in size
Target sequence (P51450 whole entry, looked up, the tested form may be a part): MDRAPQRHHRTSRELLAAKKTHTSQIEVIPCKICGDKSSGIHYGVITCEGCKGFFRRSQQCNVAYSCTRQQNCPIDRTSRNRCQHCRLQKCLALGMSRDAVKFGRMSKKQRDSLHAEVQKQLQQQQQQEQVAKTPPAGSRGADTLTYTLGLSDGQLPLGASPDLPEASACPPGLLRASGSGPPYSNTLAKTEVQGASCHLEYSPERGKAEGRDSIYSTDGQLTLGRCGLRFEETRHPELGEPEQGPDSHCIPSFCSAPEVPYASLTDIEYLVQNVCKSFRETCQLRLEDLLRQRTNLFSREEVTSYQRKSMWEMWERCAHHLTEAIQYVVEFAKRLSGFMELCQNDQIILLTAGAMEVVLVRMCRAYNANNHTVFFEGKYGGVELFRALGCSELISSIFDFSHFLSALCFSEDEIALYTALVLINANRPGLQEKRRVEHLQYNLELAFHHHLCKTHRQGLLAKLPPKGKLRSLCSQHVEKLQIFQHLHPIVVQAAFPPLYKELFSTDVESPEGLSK
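Luciferase reporter read in Schneider cells carrying Gal4-RORγ (mouse) and UAS-Photinus luciferase; cells given compound 1 h before 700 uM copper sulfate induction, then incubated 20 h at ambient temperature.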
ELG1 repair inh: ELG1-dependent DNA repair inhibition | HEK293T ELG1-luciferase reporter, luminescence, 16 h; DNA damage induced by 5-fluorouridine | Potency, µM (top dose mostly 46.1 µM), hits mostly inhibitors | 330,000 tested, 2.3% active | AID 504467; note: nearly all actives have a fitted effect of over 55% in size
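Quantitative HTS, concentration-response format. 2,000 cells/well co-treated with 5-fluorouridine and compound, 16 hr in 5% CO2 at 37 °C; ONE-Glo luminescence read after 30 min.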
VP16 counter: Gal4-VP16 reporter inhibition counter-screen. Drosophila S2 Gal4-VP16 UAS-luciferase, luminescence, 20 h. Potency, µM (highest dose often 53.6 µM), usual class: inhibitors. 310,000 tested, 3.5% active;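 note: Gal4-VP16 expression switched on by copper sulfate through the metallothionein promoter; nearly all actives have a fitted effect of over 50% in size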
DT40 TDP1 CPT: DT40-hTDP1 cell growth loss with CPT. 420,000 tested, 12% active. AID 686979. chicken DT40 Tdp1-/-;hTDP1 cells + 20 nM CPT, ATP luminescence, 48 h. Potency, µM (top dose mostly 46.2 µM), usual class: inhibitors; note: nearly all actives have a fitted effect of over 55% in size
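Chicken DT40 Tdp1-/- cells complemented with human TDP1, 400 cells/well, exposed to compounds plus 20 nM camptothecin for at least 48 h at 37 C; viability read as ATP content by CellTiter-Glo luminescence.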
IL1B secr inh: blocks inflammasome-driven IL-1 beta release. THP-1 LPS/ATP IL-1B secretion, AlphaLISA, 16 h; hits give low values. AID 743279. activity change, % at 57.5 µM. 360,000 tested, 4.7% active; in the data active = activity change below about -50%; inconclusive = mostly about -30% to -49%
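THP-1 cells pretreated 1 hr with compounds (up to 57.5 uM final), then stimulated with LPS (250 ng/mL final) plus ATP (1.25 mM final); secreted IL-1B measured by AlphaLISA after 16 hr, decreased signal indicating inhibition.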
DT40 TDP1 no CPT: qHTS for Inhibitors of human tyrosyl-DNA phosphodiesterase 1 (TDP1): qHTS in cells in absence of CPT. Potency, µM (doses to about 46.2 µM), usual class: inhibitors. 420,000 tested, 15% active. AID 686978, 2013. DT40 Tdp1-/- hTDP1 cells, no CPT, ATP luminescence, 48 h; note: nearly all actives have a fitted effect of over 55% in size
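Luminescent ATP content (CellTiter-Glo) served as the growth readout. Knockout chicken DT40 cells expressing human TDP1 were exposed to compounds without camptothecin for a minimum 48 hr at 37 °C.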
Hits are given with their value. A selection: hits, their analogues and other compounds. The true share with any hit is near 21%. Unless noted, calls come from the whole dose curve; as a rule, active = well fitted curve in the direction sought with a large enough effect; inconclusive = small, poorly fitted or top-dose-only effect, or another doubt; inactive = no such curve, though single readings can be large; an effect the other way counts as inactive or inconclusive.

How did COc1ccc(CCN2C(=O)c3cccnc3C2=O)cc1OC do in these assays?
RORg inh: inactive; ELG1 repair inh: inactive; VP16 counter: inactive; DT40 TDP1 CPT: inactive; IL1B secr inh: inactive; DT40 TDP1 no CPT: inactive

What do the screens show for `COc1ccc(CCC(=O)Nc2ccc(Cn3ccnc3)cc2)cc1`?
RORg inh: inactive; ELG1 repair inh: inactive; VP16 counter: inactive; DT40 TDP1 CPT: inactive; IL1B secr inh: inactive; DT40 TDP1 no CPT: inactive

Results for CCn1c(=NC(=O)CCS(=O)(=O)c2ccccc2)sc2cccc(OC)c21 ?
RORg inh: inactive; ELG1 repair inh: inconclusive; VP16 counter: 16µM; DT40 TDP1 CPT: 9.2µM; IL1B secr inh: inactive; DT40 TDP1 no CPT: 7.3µM

What do the screens show for `CC(C)(C)NC(=O)CN1CCCN(C(=O)c2cccc(S(=O)(=O)N3CCc4ccccc43)c2)CC1`?
ELG1 repair inh: inactive; DT40 TDP1 CPT: inconclusive; IL1B secr inh: inactive; DT40 TDP1 no CPT: inconclusive

How did Cc1ccc(-n2nnnc2SCC(=O)Nc2ccc(N3CCN(C)CC3)cc2)c(C)c1 do in these assays?
RORg inh: inactive; ELG1 repair inh: inactive; VP16 counter: inactive; DT40 TDP1 CPT: inconclusive; IL1B secr inh: inactive; DT40 TDP1 no CPT: 18µM

How did COC(=O)c1ccc(NC(=S)NCc2ccco2)cc1 do in these assays?
RORg inh: inconclusive; ELG1 repair inh: inactive; VP16 counter: inactive; DT40 TDP1 CPT: inactive; IL1B secr inh: inactive; DT40 TDP1 no CPT: inactive

What do the screens show for `COC(=O)C(NC(C)=O)(Nc1ccc(C)cn1)C(F)(F)F` (stereo unspecified)?
RORg inh: inactive; ELG1 repair inh: inactive; VP16 counter: inactive; DT40 TDP1 CPT: inactive; IL1B secr inh: inactive; DT40 TDP1 no CPT: inactive

What do the screens show for `COc1ccc(C)cc1S(=O)(=O)Nc1cc2c3c(c1)CC(=O)N3CCC2`?
ELG1 repair inh: inactive; DT40 TDP1 CPT: inconclusive; IL1B secr inh: inactive; DT40 TDP1 no CPT: inconclusive

What do the screens show for `O=C(NNC(=O)c1cccc(Br)c1)Nc1ccc(Cl)cc1`?
RORg inh: inactive; ELG1 repair inh: inconclusive; VP16 counter: inactive; DT40 TDP1 CPT: 23µM; IL1B secr inh: inactive; DT40 TDP1 no CPT: inconclusive

Results for FC(F)(F)c1ccc(Cl)c(NC(=S)N/N=C/c2ccccc2C(F)(F)F)c1 ?
RORg inh: 0.32µM; ELG1 repair inh: inactive; VP16 counter: 0.56µM; DT40 TDP1 CPT: inconclusive; IL1B secr inh: inactive; DT40 TDP1 no CPT: inconclusive

What do the screens show for `CCOc1ccc(OCCC(=O)OCC(=O)N2CCN(S(=O)(=O)c3ccc(C)cc3)CC2)cc1`?
ELG1 repair inh: inconclusive; DT40 TDP1 CPT: 15µM; IL1B secr inh: -73; DT40 TDP1 no CPT: 15µM

What do the screens show for `COc1ccccc1CN(CC(=O)NCc1ccc2c(c1)OCO2)C(=O)c1ccc2c(c1)OCCO2`?
RORg inh: inactive; ELG1 repair inh: inconclusive; VP16 counter: inactive; DT40 TDP1 CPT: inconclusive; IL1B secr inh: inactive; DT40 TDP1 no CPT: 21µM

How did COc1cccc(CNC(=O)Cn2nc(C)n3c(cc4cc(C)ccc43)c2=O)c1OC do in these assays?
DT40 TDP1 CPT: inactive; DT40 TDP1 no CPT: inactive

Results for CC[C@@]1(C(=O)OC)N[C@H](CN(C)C(=O)c2ccccc2)[C@@H]2C(=O)N(Cc3ccccc3)C(=O)[C@@H]21 ?
ELG1 repair inh: inactive; DT40 TDP1 CPT: inactive; IL1B secr inh: inactive; DT40 TDP1 no CPT: inactive

Results for O=C(Nc1ccc(Br)cc1)C1CCN(S(=O)(=O)c2cccc3nsnc23)CC1 ?
DT40 TDP1 CPT: inconclusive; DT40 TDP1 no CPT: inactive

What do the screens show for `O=C(CCCN1C(=O)/C(=C\c2cccs2)SC1=S)Nc1ccc(O)cc1C(=O)O`?
RORg inh: 5.62µM; ELG1 repair inh: inconclusive; VP16 counter: 5.62µM; DT40 TDP1 CPT: inactive; IL1B secr inh: inactive; DT40 TDP1 no CPT: inactive

Results for CC1CN(S(=O)(=O)c2cccc(C(=O)NCCCn3ccnc3)c2)CC(C)O1 (stereo unspecified) ?
RORg inh: inactive; VP16 counter: inactive; DT40 TDP1 CPT: inactive; IL1B secr inh: inactive; DT40 TDP1 no CPT: inactive

How did CC(C)CNC(=O)c1nn(Cc2ccccc2)c(=O)c2ccccc12 do in these assays?
RORg inh: inactive; ELG1 repair inh: inactive; VP16 counter: inactive; DT40 TDP1 CPT: inconclusive; IL1B secr inh: inactive; DT40 TDP1 no CPT: inactive

Results for CCOC(=O)CS(=O)(=O)c1nc(-c2ccc(F)cc2)cc(C(F)(F)F)n1 ?
RORg inh: 5.6µM; ELG1 repair inh: inconclusive; VP16 counter: 5µM; DT40 TDP1 CPT: 0.52µM; IL1B secr inh: -119; DT40 TDP1 no CPT: 0.82µM

Results for O=C(Nc1nc2ccccc2s1)c1ccccc1[N+](=O)[O-] ?
RORg inh: inconclusive; ELG1 repair inh: inconclusive; VP16 counter: inactive; DT40 TDP1 CPT: inactive; IL1B secr inh: inactive; DT40 TDP1 no CPT: inactive

Results for Cn1cc(C(=O)C(=O)N2CCCc3ccccc32)c2ccccc21 ?
RORg inh: inactive; ELG1 repair inh: inactive; VP16 counter: inactive; DT40 TDP1 CPT: 16.4µM; IL1B secr inh: inactive; DT40 TDP1 no CPT: 13µM

Results for CC(O)CNc1nc2sc3c(c2c(=O)n1CCc1ccccc1)CCCCC3 (stereo unspecified) ?
RORg inh: inconclusive; ELG1 repair inh: inactive; VP16 counter: inconclusive; DT40 TDP1 CPT: 23µM; IL1B secr inh: -82; DT40 TDP1 no CPT: 16µM

What do the screens show for `CCN(Cc1ccccc1)C(=O)COC(=O)c1c(C)nsc1NC`?
ELG1 repair inh: inactive; DT40 TDP1 CPT: 15µM; IL1B secr inh: inactive; DT40 TDP1 no CPT: 21µM

What do the screens show for `COc1cc(-c2cnc3c(NC=O)cc(-c4ccc(N5CCN(C)CC5)cc4)cn23)cc(OC)c1OC`?
DT40 TDP1 CPT: 3.3µM; IL1B secr inh: inactive; DT40 TDP1 no CPT: 3.7µM

Results for CC(=O)Nc1ccccc1-c1nc2ccccc2n(CC(=O)Nc2cccc(C)c2C)c1=O ?
DT40 TDP1 CPT: inactive; DT40 TDP1 no CPT: inactive

Results for CCOC(=O)c1c(C)sc2c1N(C(=O)CN(CC)CC)c1ccccc1S2 ?
RORg inh: inactive; ELG1 repair inh: inactive; VP16 counter: inactive; DT40 TDP1 CPT: inconclusive; IL1B secr inh: inactive; DT40 TDP1 no CPT: 21µM

What do the screens show for `O=Cc1cc2ccccc2nc1SCc1ccc(Cl)c(Cl)c1`?
RORg inh: inactive; ELG1 repair inh: inconclusive; VP16 counter: inactive; DT40 TDP1 CPT: 1µM; IL1B secr inh: inactive; DT40 TDP1 no CPT: 0.92µM

What do the screens show for `COc1ccc(C(=O)C(C)Oc2cccc(NC(=O)c3cccc([N+](=O)[O-])c3)c2)cc1` (stereo unspecified)?
RORg inh: inconclusive; ELG1 repair inh: 15µM; VP16 counter: inactive; DT40 TDP1 CPT: inconclusive; IL1B secr inh: inactive; DT40 TDP1 no CPT: 21µM

How did COc1cc(NC(=O)c2cccc(Cl)c2)c(OC)cc1NC(=O)CN1CCCCC1 do in these assays?
RORg inh: inactive; ELG1 repair inh: inactive; VP16 counter: inactive; DT40 TDP1 CPT: inconclusive; IL1B secr inh: -79; DT40 TDP1 no CPT: inconclusive

How did C=CCC1(C(=O)NCCO)CCN(C(=O)OC(C)(C)C)CC1 do in these assays?
RORg inh: inactive; ELG1 repair inh: inactive; VP16 counter: inactive; DT40 TDP1 CPT: inactive; IL1B secr inh: inactive; DT40 TDP1 no CPT: inactive
